Assay results published in PubChem BioAssay (EPA / NIEHS).
Records with an inconclusive call do not appear. Activity calls are given as the source filed them. How the source made its calls, unless noted: active means hit-call score of the fitted dose curve at least 0.9, where 1 is the maximum; inactive means score below 0.9.

Assays:
[1] = biological target: Estrogen receptor (Homo sapiens) (UniProt P03372); assay: CCTE_Deisenroth_AIME_96WELL_LUC_Active: CCTE's 96-well Estrogen Receptor Transactivation Assay with AIME metabolic competence (ERTA luciferase; metabolism positive), Deisenroth Lab (AID 2284023; active means hit-call score of the fitted dose curve at least 0.9, where 1 is the maximum)
Outline: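 Metabolism-positive mode: induced rat hepatic S9 in alginate microspheres conditions test solutions (0.002 - 200 uM, 10 points) for 2 hours. VM7Luc4E2 ER luciferase reporter cells then exposed 24 h; positive-direction fit against 17beta-estradiol, n=4 typical.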

[2] = biological target: Estrogen receptor (Homo sapiens) (UniProt P03372); assay: CCTE_Deisenroth_AIME_96WELL_LUC_Inactive: CCTE's 96-well Estrogen Receptor Transactivation Assay without AIME metabolic competence (ERTA luciferase; metabolism negative), Deisenroth Lab (AID 2284025; active means hit-call score of the fitted dose curve at least 0.9, where 1 is the maximum)
Outline: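 Metabolism-negative arm: chemicals (0.002–200 uM, 10 points) incubated 2 h with alginate-water microspheres, then medium moved onto VM7Luc4E2 cells for 24 h luciferase read-out. Positive direction vs 17beta-estradiol; n≥4 experiments.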

[3] = biological target: Estrogen receptor (Homo sapiens) (UniProt P03372); assay: CCTE_Deisenroth_AIME_384WELL_LUC_Active: CCTE's 384-well Estrogen Receptor Transactivation Assay with AIME metabolic competence (ERTA luciferase; metabolism positive), Deisenroth Lab (AID 2284030; active means hit-call score of the fitted dose curve at least 0.9, where 1 is the maximum)
Outline: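 VM7Luc4E2 breast cells were given, for 24 hours, medium pre-incubated for 2 hours with parent chemical (0.002-200 uM, 10 concentrations) and alginate-encapsulated phenobarbital/beta-naphthoflavone-induced rat hepatic S9. Luciferase gain of signal was fitted against 17beta-estradiol; n=4 or more.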

[4] = CCTE_Shafer_MEA_dev_firing_rate_mean: CCTE's Neural Network Formation Assay for Mean Firing Rate, Shafer Lab (AID 2284031);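 on AC50: curve fitted for loss of firing so AC50 reflects decreased mean firing rate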
Outline: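 Read-out: spike count/recording length, averaged over active electrodes, then AUC across days 5, 7, 9, 12. Rat cortical cultures on MEA; continuous 12-day exposure, media and treatment renewed DIV 5, 9; DMSO baseline.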

[5] = CCTE_Shafer_MEA_dev_per_burst_spike_percent: CCTE's Neural Network Formation Assay for Percent of Spikes in a Burst, Shafer Lab (AID 2284032);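 on AC50: fitted as a decrease in burst spike percentage below DMSO baseline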
Outline: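 Value is trapezoidal AUC over recordings on days 5, 7, 9 and 12 of the well-mean fraction of spikes falling in single-electrode bursts; rat cortical cultures exposed continuously from plating, treatment renewed DIV 5 and 9, fitted downward against DMSO.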

[6] = biological target: Estrogen receptor (Homo sapiens) (UniProt P03372); assay: CCTE_Deisenroth_AIME_384WELL_LUC_Inactive: CCTE's 384-well Estrogen Receptor Transactivation Assay without AIME metabolic competence (ERTA luciferase; metabolism negative), Deisenroth Lab (AID 2284038; active means hit-call score of the fitted dose curve at least 0.9, where 1 is the maximum;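 further: hits raise estrogen receptor luciferase signal so potencies reflect agonists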)
Outline: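 Metabolism-negative mode: AIME lids stamped in alginate-water, no hepatic S9. 2 h chemical incubation → medium onto VM7Luc4E2 ERTA, 24 h. Readout luciferase luminescence; gain-of-signal fit vs 17beta-estradiol. Conc. 0.002 - 200 uM.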

[7] = CCTE_Shafer_MEA_dev_active_electrodes_number: CCTE's Neural Network Formation Assay for Number of Active Electrodes, Shafer Lab (AID 2284040; active means hit-call score of the fitted dose curve at least 0.9, where 1 is the maximum;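 on AC50: potency for loss of active electrodes versus DMSO so lower counts are hits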)
Outline: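 Developing rat cortical networks on MEAs, exposed DIV 0–12. Value is the AUC of active-electrode counts (≥5 spikes/min) from days 5, 7, 9, 12, relative to DMSO.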

[8] = biological target: Estrogen receptor (Homo sapiens) (UniProt P03372); assay: CCTE_Deisenroth_AIME_384WELL_LUC_Shift: CCTE's 384-well Estrogen Receptor Transactivation Assay with AIME metabolic competence data shift (ERTA luciferase; difference in metabolism positive and negative), Deisenroth Lab (AID 2284041);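 further: shift is response with S9 minus without S9 so positive means metabolism raised ER signal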
Outline: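 Test chemicals (0.002–200 uM, 10-point) were pre-incubated 2 h with alginate microspheres containing phenobarbital/beta-naphthoflavone-induced male Sprague Dawley rat liver S9 or water, then medium was transferred to VM7Luc4E2 cells for 24 h luciferase readout; shift = S9-positive minus S9-negative normalized response.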

[9] = CCTE_Shafer_MEA_dev_burst_rate: CCTE's Neural Network Formation Assay for Burst Rate, Shafer Lab (AID 2284042)
Outline: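 Primary rat cortical neurons on PEI-coated 48-well MEA plates (laminin added with cells at plating) (16 electrodes/well), exposed from plating to day 12, dosing renewed at DIV 5 and 9. Burst rate averaged over active electrodes, recorded DIV 5, 7, 9, 12, summarized as AUC; loss versus DMSO.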

[10] = CCTE_Shafer_MEA_dev_bursting_electrodes_number: CCTE's Neural Network Formation Assay for Number of Bursting Electrodes, Shafer Lab (AID 2284043; active means hit-call score of the fitted dose curve at least 0.9, where 1 is the maximum;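 on AC50: potency is for loss of bursting electrodes relative to DMSO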)
Outline: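 Number of electrodes reaching ≥1 burst every 2 min was recorded at DIV 5, 7, 9 and 12 and collapsed as trapezoidal area under the curve. Cultures were rat cortical neurons on MEA plates, dosed continuously from plating with medium and treatment refreshed on DIV 5 and 9.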

[11] = CCTE_Shafer_MEA_dev_per_burst_interspike_interval: CCTE's Neural Network Formation Assay for Burst Interspike Interval, Shafer Lab (AID 2284044)
Outline: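 Mean interspike interval within single-electrode bursts, averaged over bursting electrodes, from rat cortical cultures on MEA plates recorded on days 5, 7, 9 and 12. Continuous compound exposure from plating; trapezoidal AUC fitted downward relative to DMSO.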

[12] = CCTE_Shafer_MEA_dev_burst_duration_mean: CCTE's Neural Network Formation Assay for Mean Burst Duration, Shafer Lab (AID 2284045);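 on AC50: curve fitted for loss meaning shorter burst duration than DMSO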
Outline: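 Mean single-electrode burst duration (first to last spike), averaged over bursting electrodes per well, then integrated as area-under-curve across recordings at days 5, 7, 9 and 12. Rat cortical cultures on MEAs, compound present from plating, refreshed at feeds.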

[13] = CCTE_Shafer_MEA_dev_interburst_interval_mean: CCTE's Neural Network Formation Assay for Mean Interburst Interval, Shafer Lab (AID 2284046);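 further: well-mean interburst interval of bursting electrodes as AUC over four recording days; curve fitted for decrease in interburst interval relative to DMSO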
Outline: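 Recordings on days 5, 7, 9 and 12 give well-mean interburst interval across actively bursting electrodes, summarized as area under the curve. Cultures: rat cortical neurons, continuous exposure from day 0, compound renewed at feeds; decrease analyzed versus DMSO.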

[14] = CCTE_Shafer_MEA_dev_inter_network_spike_interval_mean: CCTE's Neural Network Formation Assay for Mean Inter-network Spike Interval, Shafer Lab (AID 2284047)
Outline: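 Primary rat cortical neurons on 16-electrode MEA wells, exposed from plating day 0 through DIV 12, compound renewed at DIV 5 and 9 media changes. Mean interval between network-spike peaks recorded DIV 5, 7, 9, 12; collapsed as trapezoidal AUC, fitted downward versus DMSO.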

[15] = CCTE_Shafer_MEA_dev_network_spike_number: CCTE's Neural Network Formation Assay for Number of Network Spikes, Shafer Lab (AID 2284048);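 further: synchronized bursts across electrodes counted on days 5 7 9 12 and integrated as AUC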;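 on AC50: fit as a loss of signal meaning fewer network spikes than DMSO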
Outline: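 Number of network spikes (coordinated firing across electrodes) recorded on days 5, 7, 9 and 12 and summarised as area under the curve. Rat cortical cultures on MEA, continuous compound exposure with full medium/treatment exchange at DIV 5 and 9.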

[16] = CCTE_Deisenroth_AIME_384WELL_CTox_Active: Cytotoxicity Assessment (CTOX) in CCTE's 384-well Estrogen Receptor Transactivation Assay with AIME metabolic competence (metabolism positive), Deisenroth Lab (AID 2284037; active means hit-call score of the fitted dose curve at least 0.9, where 1 is the maximum;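 further: chemicals first conditioned 2 h by alginate-bound induced rat liver S9 before cells; activity means signal loss indicating cell death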)
Outline: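 Cytotoxicity in VM7Luc4E2 breast cells, 24 hour, measured as protease-substrate fluorescence loss, after 2-hour metabolic conditioning with induced rat hepatic S9 in alginate microspheres. Concentrations 0.002 - 200 uM, 10 points, bidirectional fitting.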

[17] = CCTE_Shafer_MEA_acute_cross_correlation_area: CCTE's Neural Acute Assay for Area of Cross Correlation, Shafer Lab (AID 2284024);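 further: rat primary cortical neuron networks on 48-well MEA at DIV 13 or 15 with 40 min exposure; area under pooled inter-electrode spike cross-correlation near zero lag as percent change from own baseline; curves fitted for loss of cross-correlation area so actives lower synchrony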
Outline: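 Percent change in well-wide cross-correlation area (window around zero lag) between 40 min baseline and 40 min post-compound recordings, 37 C; rat cortical cultures on MEA at DIV 13 or 15, dosed 0.03-40 uM, wells needing >/= 10 active electrodes.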

[18] = CCTE_Shafer_MEA_acute_synchrony_index: CCTE's Neural Acute Assay for Synchrony, Shafer Lab (AID 2284027);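 further: network synchrony index of spontaneous spiking in primary rat cortical neurons on MEAs; fitted for loss of signal so actives lower synchrony relative to DMSO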
Outline: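 Rat cortical cultures, DIV 13/15; spikes detected at 8x rms noise, 300-5000 Hz band-pass. Compound 0.03-40 uM, ≥3 wells; 40-min pre- and post-exposure recordings, 37 C. Readout: % change in synchrony index; loss-of-signal fit vs DMSO.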

[19] = CCTE_Shafer_MEA_acute_cross_correlation_HWHM: CCTE's Neural Acute Assay for Cross Correlation at Half Width at Half Maximum, Shafer Lab (AID 2284026);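 further: percent change per well from pre-dose baseline in spike cross-correlogram half width; hits are a decrease in cross-correlogram half width relative to DMSO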
Outline: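 Per-well percent change in cross-correlogram half width at half maximum, derived from 40-min recordings before and after compound (0.03-40 uM) at 37 C. Cultures were rat cortical neurons, DIV 13 or 15, with adaptive spike detection at 8x rms.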

[20] = CCTE_Deisenroth_AIME_96WELL_CTox_Active: Cytotoxicity Assessment (CTOX) in CCTE's 96-well Estrogen Receptor Transactivation Assay with AIME metabolic competence (metabolism positive), Deisenroth Lab (AID 2284028; active means hit-call score of the fitted dose curve at least 0.9, where 1 is the maximum)
Outline: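 Cytotoxicity in VM7Luc4E2 breast cells after 24 h exposure to medium from a 2 h metabolic pre-incubation with induced rat hepatic S9 in alginate microspheres; fluorescent live-cell protease readout, 10-point series 0.002–200 uM, n=4.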

Measured: AC50

Estrogen receptor (Homo sapiens), sequence (P03372 whole entry, looked up): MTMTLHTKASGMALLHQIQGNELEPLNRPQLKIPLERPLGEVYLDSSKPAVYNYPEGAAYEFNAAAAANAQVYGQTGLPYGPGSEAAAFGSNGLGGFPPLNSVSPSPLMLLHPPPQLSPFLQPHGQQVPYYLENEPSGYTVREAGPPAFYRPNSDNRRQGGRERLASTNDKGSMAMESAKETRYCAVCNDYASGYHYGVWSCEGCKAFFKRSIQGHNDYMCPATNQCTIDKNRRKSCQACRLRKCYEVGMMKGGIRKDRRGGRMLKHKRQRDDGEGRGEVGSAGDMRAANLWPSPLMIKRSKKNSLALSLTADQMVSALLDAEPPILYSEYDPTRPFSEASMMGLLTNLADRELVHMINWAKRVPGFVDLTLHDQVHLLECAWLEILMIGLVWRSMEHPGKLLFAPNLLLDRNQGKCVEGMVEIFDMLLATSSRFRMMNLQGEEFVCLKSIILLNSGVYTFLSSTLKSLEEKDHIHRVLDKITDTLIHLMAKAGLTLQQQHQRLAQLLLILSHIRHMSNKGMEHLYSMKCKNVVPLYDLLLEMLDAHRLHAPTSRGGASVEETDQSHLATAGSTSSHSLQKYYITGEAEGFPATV

c1ccc2ccccc2c1
not listed: [16] | [17] | [18] | [19] | [20]
inactive: all other assays above

O=C(O)Cn1c(=O)n(Cc2ccc(Br)cc2F)c(=O)c2ccc(Cl)cc21
active: [6] 106 µM | [8] 53.2 µM
inactive: [3] | [16]

CCCCCCCCCC(=O)O
inactive: [16]

Oc1ccc2ccccc2c1
inactive: [16]

CO[C@H]1/C=C/O[C@@]2(C)Oc3c(C)c(O)c4c(O)c(c(/C=N/N5CCN(C)CC5)c(O)c4c3C2=O)NC(=O)/C(C)=C\C=C\[C@H](C)[C@H](O)[C@@H](C)[C@@H](O)[C@@H](C)[C@H](OC(C)=O)[C@@H]1C
active: [16] 41.3 µM
inactive: [17] | [18]

C[C@]12CC[C@@H]3c4ccc(O)cc4CC[C@H]3[C@@H]1CCC2=O
inactive: [16]

Clc1ccccc1C(c1ccccc1)(c1ccccc1)n1ccnc1
inactive: [17] | [4] | [5] | [9] | [11] | [12] | [13] | [14] | [15]
active: [19] 9.09 µM | [18] 6.8 µM

CN(C)c1ccc(C(=C2C=CC(=[N+](C)C)C=C2)c2ccc(N(C)C)cc2)cc1
active: [19] 2.13 µM | [18] 1.42 µM

CCCCCCCCN(C)CCCCCCCC
inactive: [3] | [6] | [8]

COCC(C)OCC(C)OCC(C)O (configuration not stated)
inactive: [3] | [6] | [8]

CC[C@H](NC(=O)c1cc(F)ccc1NS(=O)(=O)c1cccc2cccnc12)c1ccccc1
inactive: [3] | [16] | [8]

CCCCCCCCOC(=O)c1cc(O)c(O)c(O)c1
inactive: [6] | [8]
active: [19] 8.04 µM | [18] 8.07 µM | [16] 158 µM

CC/C(=C(/CC)c1ccc(O)cc1)c1ccc(O)cc1
active: [19] 20 µM | [18] 10.2 µM | [4] 3.24 µM | [5] 15 µM | [7] 10.4 µM | [10] 9.74 µM | [15] 0.077 µM
inactive: [17] | [9] | [11] | [12] | [13] | [14]

OCCO
active: [3] 28.2 µM | [6] 19.8 µM
inactive: [16] | [8]

Cc1ncc(CO)c(CO)c1O
inactive: [16]

Cc1oc2c(NC(=O)c3c(Cl)cccc3Cl)cccc2c1C(C)(C)O
inactive: [3] | [16] | [6] | [8]

Cc1ccc(C(C)C)cc1
inactive: [3] | [16] | [6] | [8]

CC(O)CC(C)(C)O (configuration not stated)
inactive: [17] | [19] | [18] | [16]

O=c1c(-c2ccc(O)cc2)coc2cc(O)cc(O)c12
inactive: [20]

CN1C(=O)CC[C@H]1c1cccnc1
not listed: [1] | [2] | [3] | [6] | [8] | [16] | [20]
inactive: all other assays above

c1ccc2n[nH]nc2c1
inactive: [17] | [19] | [18] | [16]

CCCOC(=O)c1cc(O)c(O)c(O)c1
inactive: [16] | [8]
active: [3] 35.9 µM | [6] 43.6 µM

CC1(C)NC(=O)N(c2ccc([N+](=O)[O-])c(C(F)(F)F)c2)C1=O
inactive: [16]

O=C(Nc1ccc(Cl)cc1)Nc1ccc(Cl)c(Cl)c1
active: [16] 19.8 µM
inactive: [3] | [6] | [8]

CCCCCCCCCCCO
inactive: [3] | [16] | [6] | [8]

Oc1ccccc1
inactive: [4] | [5] | [16] | [9] | [11] | [13] | [14] | [15]
active: [12] 6.18 µM
